Results taken from PubChem BioAssay AID372 (MTDP, 2006).
Among all 100,000 compounds or so, about 770 (0.77%) were called active. No stated cut-off is given here; in the data, active means inhibition above about 50%; inactive means the rest. This excerpt belongs to a sample that is enriched for actives.

The compounds below were run against Gag-Pol polyprotein (Human immunodeficiency virus type 1 group M subtype B (isolate HXB2)) (UniProt P04585) (assay: RNase H inhibition, HIV 1 Gag Pol polyprotein, FRET biochemical assay, screening (AID 372)). Details: HIV-1 RT RNase H, FRET RNA/DNA substrate fluorescence; at 10 µM; active compounds read high.

Row | SMILES | inhibition
1 | O=C(O)C1CCCCC1C(=O)NCc1ccccc1 (stereo unspecified) | 0% (inactive)
2 | O=C(CSc1n[nH]c(-c2ccncc2)n1)c1ccc(O)cc1O | 15% (inactive)
3 | O=C1C2C3C=CC(CC3)C2C(=O)N1/N=C/c1ccc(O)cc1 (stereo unspecified) | 0% (inactive)
4 | COc1ccc2c(c1)-c1c(ssc1=S)C(C)(C)N2C(=O)c1ccccc1Br | 27% (inactive)
5 | Cn1c(-c2nc3ccccc3n2C)nc2ccccc21 | 13% (inactive)
6 | Cc1cc(C)cc(NS(=O)(=O)c2ccc3ccccc3c2)c1 | 14% (inactive)
7 | O=C(Nc1ccc(Cl)cc1Cl)c1ccc(-c2ccccc2)cc1 | 0% (inactive)
8 | CS(=O)(=O)N(CC(O)Cn1c2ccccc2c2ccccc21)c1ccc(Br)cc1 (stereo unspecified) | 1% (inactive)
9 | CC1=NN(c2cccc(C(=O)O)c2)C(=O)/C1=C\c1ccc(-c2ccc([N+](=O)[O-])cc2)o1 | 7% (inactive)
10 | Cc1ccc(-n2c(C)cc(C=C3C(=O)NC(=S)NC3=O)c2C)cc1C | 19% (inactive)
11 | O=C(COc1ccc(Br)cc1Cl)NCCc1ccccc1 | 16% (inactive)
12 | O=C(Cn1cc(/C=C2/C(=O)NC(=O)N(c3ccc(Cl)cc3)C2=O)c2ccccc21)Nc1ccccc1 | 11% (inactive)
13 | Cc1cccc(NC(=O)c2cc(I)ccc2Cl)n1 | 0% (inactive)
14 | CCCOc1ccccc1/C=N/NC(N)=O | 0% (inactive)
15 | COc1ccc(C(=O)NC(=S)Nc2cc(-c3nc4ccccc4[nH]3)ccc2C)cc1[N+](=O)[O-] | 18% (inactive)
16 | Cc1ccc(-n2nc3cc(C)c(NC(=O)/C=C/c4cccc([N+](=O)[O-])c4)cc3n2)cc1 | 12% (inactive)
17 | Cc1ccc(/C=C2\SC(=S)N(CCC(=O)Nc3ccc(S(=O)(=O)Nc4nccs4)cc3)C2=O)cc1 | 23% (inactive)
18 | CCOC(=O)C1=C(C)N=c2s/c(=C\c3ccc(-c4ccc(Cl)cc4)o3)c(=O)n2C1c1ccc(OC)cc1OC (stereo unspecified) | 51% (active)
19 | CC1=NN(c2ccc(S(N)(=O)=O)cc2)C(=O)/C1=C\c1ccc(-c2ccc(S(N)(=O)=O)cc2)o1 | 32% (inactive)
20 | CC(C)Nc1nc(-c2cccnc2)nc2ccccc12 | 8% (inactive)
21 | COC(=O)C1=C(C)N(Cc2cccnc2)C(=O)/C1=C\c1ccc(Br)cc1 | 14% (inactive)
22 | Cc1ccc2nc(-c3ccc(NC(=S)NC(=O)c4ccccc4F)cc3)sc2c1 | 52% (active)
23 | O=C(CCCN1C(=O)c2cccc3cccc(c23)C1=O)N1CCCCC1 | 29% (inactive)

Row | SMILES | inhibition
24 | O=C(NCCO)C(=O)Nc1ccccc1 | 0% (inactive)
25 | C=CCn1cc(/C=c2\sc3n(c2=O)C(c2ccc(SC)cc2)C(C(=O)OCC)=C(C)N=3)c2ccccc21 (stereo unspecified) | 24% (inactive)
26 | C=CCN1C(=O)/C(=C\c2ccc(-c3ccc(C(=O)OCC)cc3)o2)C(=O)NC1=S | 45% (inactive)
27 | Cc1ccc(CNC(=O)C(=O)NCC2CCCO2)cc1 (stereo unspecified) | 9% (inactive)
28 | CCOC(=O)C1=C(C)N=c2s/c(=C\c3ccc(-c4ccc(Cl)cc4)o3)c(=O)n2C1c1ccc(SC)cc1 (stereo unspecified) | 0% (inactive)
29 | CN1CCN(S(=O)(=O)c2ccc([N+](=O)[O-])cc2)CC1 | 0% (inactive)
30 | CCOC(=O)c1c(NC(=O)COc2ccc(Cl)cc2C)sc(C(N)=O)c1C | 12% (inactive)
31 | Cc1c(N2C(=O)/C(=C/c3cccc([N+](=O)[O-])c3)SC2=S)c(=O)n(-c2ccccc2)n1C | 13% (inactive)
32 | O=C(O)c1ccc(-c2ccc(/C=C3\SC(=S)N(c4ccc([N+](=O)[O-])cc4)C3=O)o2)cc1 | 49% (inactive)
33 | COc1ccc(S(=O)(=O)N2CCN(CCN3C(=O)c4cccc5cccc(c45)C3=O)CC2)cc1 | 15% (inactive)
34 | Cc1cc(C)n(-c2ccc(N3CCOCC3)nn2)n1 | 11% (inactive)
35 | COc1cccc(Nc2nc(-c3cc4cc(Br)ccc4oc3=O)cs2)c1 | 12% (inactive)
36 | Cc1ccccc1CNS(=O)(=O)c1cccs1 | 0% (inactive)
37 | COc1ccc(CN2CCN(Cc3ccccc3C(F)(F)F)CC2)cc1Br | 4% (inactive)
38 | O=C(O)c1cccc(N2C(=O)c3cccnc3C2=O)c1 | 0% (inactive)
39 | COc1cc(/C=C2/C(=O)NN(c3ccc(Cl)cc3)C2=O)ccc1O | 23% (inactive)
40 | C#CCOc1ccc(/C=C2/C(=O)NC(=O)N(c3ccccc3F)C2=O)cc1 | 0% (inactive)
41 | CCCCCOC(=O)C1=C(C)NC(=O)NC1c1ccc(Br)cc1 (stereo unspecified) | 20% (inactive)
42 | Cc1ccc(N2C(=O)NC(=O)/C(=C\c3ccc(OCC(=O)O)c(Br)c3)C2=O)cc1 | 3% (inactive)
43 | Oc1ccc2c(c1)C1CCCCC1(N1CCCCC1)O2 (stereo unspecified) | 0% (inactive)
44 | CS(=O)(=O)N(CC(=O)NCCSCc1ccccc1Cl)c1ccc(Br)cc1 | 50% (active)
45 | CC(C)(C)c1ccc(S(=O)(=O)Nc2ccc(-c3ccc(NS(=O)(=O)c4ccc(C(C)(C)C)cc4)c(Cl)c3)cc2Cl)cc1 | 23% (inactive)
46 | CC(=O)Nc1cccc(NC(=O)c2ccc(Cl)cc2Cl)c1 | 3% (inactive)
